Bioassay records: PubChem, several laboratories
An excerpt weighted towards active compounds, which were near 3.7% of everything screened.
Anthrax LF prot: anthrax lethal factor protease inhibition | P15917 | multiplex microsphere protease cleavage assay, LF | 360,000 compounds, 0.12% hits | inhibition, % at 10 µM; note: plate controls were buffer without enzyme for full effect and enzyme alone for no effect
Target sequence (P15917 whole entry, looked up): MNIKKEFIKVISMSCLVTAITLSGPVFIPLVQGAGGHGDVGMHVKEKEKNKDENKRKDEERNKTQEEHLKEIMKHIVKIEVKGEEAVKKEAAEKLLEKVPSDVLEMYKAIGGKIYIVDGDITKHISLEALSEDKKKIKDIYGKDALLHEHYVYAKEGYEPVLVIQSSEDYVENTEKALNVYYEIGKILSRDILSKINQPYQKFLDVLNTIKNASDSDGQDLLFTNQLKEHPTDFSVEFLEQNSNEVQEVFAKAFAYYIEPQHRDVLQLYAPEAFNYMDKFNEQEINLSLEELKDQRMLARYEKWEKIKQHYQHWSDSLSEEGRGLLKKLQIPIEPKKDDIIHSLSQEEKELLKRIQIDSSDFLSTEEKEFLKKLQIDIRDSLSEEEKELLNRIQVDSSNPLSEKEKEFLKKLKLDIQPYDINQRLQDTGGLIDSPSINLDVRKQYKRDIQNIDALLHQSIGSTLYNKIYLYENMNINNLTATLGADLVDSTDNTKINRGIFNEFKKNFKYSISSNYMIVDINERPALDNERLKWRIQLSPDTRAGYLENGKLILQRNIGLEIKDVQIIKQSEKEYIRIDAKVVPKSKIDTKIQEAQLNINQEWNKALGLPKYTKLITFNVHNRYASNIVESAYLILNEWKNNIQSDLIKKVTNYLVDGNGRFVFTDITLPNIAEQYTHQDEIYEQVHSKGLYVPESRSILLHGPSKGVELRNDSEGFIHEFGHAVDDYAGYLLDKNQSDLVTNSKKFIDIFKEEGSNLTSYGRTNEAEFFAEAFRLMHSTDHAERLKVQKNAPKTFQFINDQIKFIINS
BoNT-F LC inh: inhibitors of Botulinum neurotoxin F light chain protease | Multiplex microsphere protease cleavage assay, flow cytometry | inhibition, % at 10 µM | 360,000 compounds, 0.22% hits | AID 588497; in the data active = inhibition above about 35%, passing the limit was not always enough; inconclusive = no clear call, values can overlap the other calls; note: plate controls were buffer without enzyme for full effect and enzyme alone for no effect
BoNT A protease: blocks Botulinum neurotoxin A light chain protease | multiplex microsphere protease substrate cleavage, flow cytometry | inhibition, % at 10 µM | 360,000 compounds, 0.17% hits | AID 588499; note: plate controls were buffer without enzyme for full effect and enzyme alone for no effect
MazEF act: increases E. coli MazEF RNase cleavage of RNA; P0AE70; FAM/BHQ RNA-DNA oligo cleavage fluorescence, 5 h; activation, % at 20 µM; 350,000 compounds, 0.32% hits; AID 504720; in the data active = activation above about 50%
Autofluor counter: flagged as autofluorescent in microsphere protease counterscreen; compound autofluorescence counterscreen, microsphere flow cytometry; active compounds read high; fluorescence intensity (no concentration beside the values); 360,000 compounds, 3.1% hits; AID 624483; in the data active = fluorescence intensity above about 16000; inconclusive = no clear call, values can overlap the other calls
The depositor's hits bear a star; ? = inconclusive; . = no result given; + = active, no number; ! = repeats disagree. Cut-off read from the data, not from the text of the source, unless noted: active = inhibition above about 30%; inconclusive = no clear call, values can overlap the other calls; inactive = below that.

SMILES	Anthrax LF prot	BoNT-F LC inh	BoNT A protease	MazEF act	Autofluor counter
NCc1ccccc1	-13	-8	-1	8	6113
CCOC(=O)C1CCN(C(=O)CSc2cc(=O)n(CC)c3ccccc23)CC1	0	-6	-3	4	16952*
CS(=O)(=O)c1ccc(Cl)c(NC(=O)CCN2C(=O)C3CC=CCC3C2=O)c1 (stereo unspecified)	-2	-7	0	4	3594
COc1cc(C2c3c(n[nH]c3C)C(=O)N2c2ccc(C)cc2)ccc1O (stereo unspecified)	-10	0	0	7	9173
COc1ccc(C2C3=C(CC(C)(C)CC3=O)Oc3ncn(Cc4ccco4)c(=N)c32)cc1 (stereo unspecified)	4	36*	26	0	8601
ClCCn1cnc2c(SCc3ccccc3)ncnc21	-3	5	0	3	3757
COCC(=O)N[C@@H]1c2cc(OC)c(OC)cc2C[C@H]1OCc1ccccc1	2	-1	0	0	3255
CC(=O)N1c2ccccc2Oc2cc3ccccc3cc21	-5	-7	1	2	6722
CCOc1ccccc1C(=O)Nc1cc(Cl)ccc1O	-4	-19	0	68*	3764
Cc1cc(C(=O)NCCCOC(C)C)c2ccccc2n1	1	2	0	0	22118*
N#C/C(=C(/O)c1ccc([N+](=O)[O-])o1)c1nc2ccccc2[nH]1	0	0	-1	141*	4677
Cn1c(=O)c2c(nc(NCc3ccc4c(c3)OCO4)n2Cc2ccccc2Cl)n(C)c1=O	-1	-7	-3	7	17237*
COc1ccccc1C(C)NC(=O)c1ccc(NC(=O)CC2SC(N3CCCC3)=NC2=O)cc1 (stereo unspecified)	-12	-8	0	3	3875
CNC(=O)C[C@H]1C(=O)N(CCc2ccccc2)C[C@@H]1Cc1ccccc1	-3	-2	-1	2	3880
Cc1cc2nnc(SCC(=O)N3C(C)CCCC3C)n2c(N)n1 (stereo unspecified)	-7	-2	?	0	22651*
O=C(NNc1ccccn1)C(=O)NNS(=O)(=O)c1ccc(Cl)cc1	0	0	-1	15	23954*
Cc1nc(NC(C)C(=O)O)c2nc(C)oc2n1 (stereo unspecified)	-1	3	2	7	21393*
CCCCN1C(=O)C2C3C=CC(C2C1=O)C1C2C(=O)N(CCCC)C(=O)C2C31 (stereo unspecified)	1	-6	0	-1	2418
Cc1cc(NC(=O)CCC(=O)N(Cc2ccco2)C(C(=O)NC2CCCC2)c2ccccc2C)no1 (stereo unspecified)	-1	-4	-2	55*	4760
Cc1ccc(C)c(S(=O)(=O)N2CCN(C(=O)c3cnccn3)CC2)c1	-3	1	0	10	23149*
CN(Cc1ccccc1)C(=O)c1cc(-c2ccc(Br)cc2)on1	-3	-2	-1	-17	23868*
Cc1cc(NC(=O)c2ccc(Cl)cc2)ccc1NC(=O)c1ccccc1Cl	-12	37*	4	-14	2820
C[C@@H]1CN(S(=O)C(C)(C)C)[C@@H](CCO)/C1=C\c1ccccc1 (stereo partly specified)	7	-2	0	-8	3479
O=C(CSc1ccc(Cl)cc1)N/N=C/c1ccc([N+](=O)[O-])o1	-2	9	1	5	3933
NC(=O)C1CCN(Cc2nc3cc(Cl)ccc3c(=O)[nH]2)CC1	1	-1	0	-4	2847
SMILES	Anthrax LF prot	BoNT-F LC inh	BoNT A protease	MazEF act	Autofluor counter
CCn1c(=O)cc(SCC(=O)NCc2ccc(C)cc2)c2ccccc21	-4	-11	1	-1	8443
COC(=O)Nc1nnc(-c2ccc(OC)cc2)s1	5	?	-4	-1	3419
CN(Cc1ccccc1Br)C(=O)CSc1nnnn1C1CC1	-1	4	3	2	5099
CC(C)C[C@@H]1COc2cc(N3CCSCC3)ccc2S(=O)(=O)N1	12	2	0	.	4517
CCn1c(SCC(=O)c2ccc(O)c(O)c2)nnc1-c1ccc(C)cc1	-2	-1	0	4	2923
Cc1ccc(CSc2nnc(-c3ccco3)n2N)cc1	-2	1	0	-8	23093*
CC(C)CNC(=O)c1cccc2c(-c3cccc(C(N)=O)c3)coc12	-7	-3	0	.	3691
CC(=O)c1cccc(NC(=O)C2Cc3c(-c4ccc(Cl)cc4)ccnc3O2)c1 (stereo unspecified)	0	0	0	.	3791
COc1ccc2c(=O)c3c(=O)n(Cc4ccco4)c(-c4cc(OC)c(OC)c(OC)c4)nc3oc2c1	-1	2	1	3	16166*
Clc1ccc2[nH]c3c(N4CCC5(CC4)OCCO5)ncnc3c2c1	.	.	.	2	.
Cc1ccc(-n2c(C)cc(C(=O)COC(=O)C3=NNC(=O)CC3)c2C)cc1	-5	4	-1	-4	3267
O=C(O)CN1C(=O)/C(=C\c2cn(CC(=O)N3CCOCC3)c3ccccc23)SC1=S	0	5	1	191*	2673
COc1ccc(Nc2nnc(-c3ccc(N4CCOCC4)c([N+](=O)[O-])c3)c3ccccc23)cc1	-4	-10	-9	9	22975*
Oc1cc2c(cc1CN1CCN(c3ccccc3)CC1)CCC2	-11	-42	-3	1	3386
O=C(C1CC(=O)N(c2ccc(F)cc2)C1)N1CCCCCC1 (stereo unspecified)	3	-18	1	13	4091
COc1ccc(OC)c(NC(=O)C2CCN(Cc3cnn(-c4ccccc4)c3-n3cccc3)CC2)c1	-4	-4	-2	6	20746*
CC(C)(C)C(=O)C(C(c1ccccc1)N1CCOCC1)N1CCOCC1 (stereo unspecified)	-2	3	-1	4	2933
NS(=O)(=O)c1ccc(NC(=O)CSc2ccc3ccccc3n2)cc1	-1	-2	-1	12	16858*
CC1CN/C(=C\C(=O)c2ccc(Cl)cc2)C(=O)N1 (stereo unspecified)	-5	-9	?	13	24766*
O=S(=O)(Nc1nccs1)c1ccc(NS(=O)(=O)c2cccs2)cc1	-15	10	6	1	19362*
COc1cc(CNCCCN2CCOCC2)cc(Br)c1OCC(=O)N1CCCCC1	3	13	10	2	18727*
Cc1ccc(C)c(-n2c(-c3ccc4c(c3)OCO4)n[nH]c2=S)c1	-1	1	?	6	23573*
COc1ccc(-c2nnnn2C(C)C)cc1S(=O)(=O)Nc1ccccc1	1	9	0	10	4454
CCc1nc2ccc(C(=O)NCC3CCCCC3)cn2c1N(CCC(C)C)CCN(C)C	-3	-1	0	.	2898
O=C(c1cnc(-c2ccc(Cl)cc2)s1)c1ccc(Cl)cc1Cl	3	-2	2	1	16515*
CN1/C(=C\C(=S)NC(=O)c2cccc(Br)c2)C(C)(C)c2ccccc21	16	-18	42*	24	5118
CCCN(C)C1CN(Cc2cn(Cc3ccc(C)cc3)nn2)S(=O)(=O)C1 (stereo unspecified)	-3	-4	-1	.	4398
CC(=O)NCCn1c(SCc2cc(=O)n3cc(Cl)ccc3n2)nc2ccccc2c1=O	0	4	?	5	21005*
COc1cc2c(C#N)c(N3CCCCC3)nc(N)c2c(N)n1	-4	-10	4	56*	3076
